{"source": "PubChem BioAssay (EPA / NIEHS)", "note": "Values joined by “and” are separate entries in the source; they are usually repeats but may differ in a detail not shown here. Equal values may be shown once. Inconclusive results are not listed. Active and inactive are the calls of the source. The calls were made as follows: active = hit-call score of the fitted dose curve at least 0.9, where 1 is the maximum; inconclusive = response in the unintended direction; inactive = score below 0.9.", "data": [{"assay": "TOX21_p53_BLA_p2_viability: Viability Assessment in the Tox21 HCT-116 p53 Agonism Beta-lactamase Assay, Phase 2 (AID 2283591);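 also: compound exposure lasted 16 h at 37 °C; actives lower the ATP signal meaning cytotoxicity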", "description": "TOX21_p53_BLA_p2 is a cell-based, single-readout assay that uses HCT116, a human intestinal cell line, […] in a 1536-well plate.TOX21_p53_BLA_p2_viability is an assay readout measuring cellular ATP content and detected with CellTiter-Glo Luciferase-coupled ATP quantitation.TOX21_p53_BLA_p2_viability used a type of viability reporter where loss-of-signal activity can be used to understand changes in the cell viability. Furthermore, this assay endpoint can be referred to as a secondary readout, because this assay has produced multiple assay endpoints where this one serves a viability function. To generalize the intended target to other relatable targets, this assay endpoint is annotated to the cell cycle intended target family, where the subfamily is cytotoxicity.\nThawing Method: Place 14 mL of pre-warmed thaw medium into a 15 mL of conical tub. Remove the vial of cells to be thawed from liquid nitrogen and thaw rapidly by placing at 37C in a water bath with gentle agitation for 1-2 minutes. Decontaminate the vial by wiping with 70% ethanol before opening in a biological safety cabinet. Transfer the vial contents drop-wise into 14 mL of thaw medium in a sterile 15-mL conical tub. Centrifuge cells at 900 rpm for 4 minutes and resuspend in thaw medium. Transfer contents to the T75 tissue culture flask containing Thaw Medium and place flask in a humidified 37C/5% CO2 incubator. Switch to growth medium at first passage.Propagation Method: Aspirate medium, rinse once in DPBS, add 0.25% Trypsin/EDTA and swirl to coat the cell evenly. Add an equal volume of Growth Medium to inactivate Trypsin after 2-3 minutes incubation at 37C. Centrifuge cells at 900 rpm for 4 minutes and resuspend in growth medium. Cell should be passage or fed at least twice a week.Assay Protocol: Harvest cells from culture in growth medium and resuspend in assay medium. 2.2 Dispense 4000 cells/5 uL/well into 1536-well black/clear bottom plates using a Multidrop dispenser. After the cells were incubated at 37C for 5 hours, 23 nL of compounds dissolved in DMSO were transferred to the assay plate by a PinTool resulting in a 217-fold dilution. Incubate the plates for 16 hours at 37C, 5% CO2. Add 1 uL of 6X LiveBLAzer FRET B/G (CCF4-AM) Substrate Mixture to each well using a BioRAPTR dispenser and incubate the plates at room temperature for 2 hours. Measure fluorescence intensity at 460 and 530 nm emission and 405 nm excitation by an Envision detector. Data is expressed as the ratio of 460nm/530nm emissions. Add 4 uL of Cell-titer Glo to each well using BioRAPTR and incubate the plates at room temperature for […]. For cell viability readout that measures cytotoxicity, 4 ul/well of CellTiter-Glo reagent was added into the assay plates using a Flying Reagent Dispenser. After 30 min incubation at room temperature, the luminescence intensity in the plates was measured using a ViewLux plate reader.", "values": [{"smiles": "CCCCC(CC)CN1C(=O)C2C3C=CC(C3)C2C1=O", "note": "(centres undefined)", "outcome": "inactive"}, {"smiles": "CCOC(=O)C(C)Oc1ccc(Oc2nc3ccc(Cl)cc3o2)cc1", "note": "(centres undefined)", "outcome": "inactive"}, {"smiles": "CCCOC(=O)c1ccc(C(=O)OCCC)nc1", "outcome": "inactive"}, {"smiles": "COC(=O)c1ccc(I)cc1S(=O)(=O)NC(=O)Nc1nc(C)nc(OC)n1", "outcome": "inactive"}, {"smiles": "CC(C)(c1ccc(O)cc1)c1ccc(O)cc1", "outcome": "inactive"}, {"smiles": "C#C[C@]1(O)CC[C@H]2[C@@H]3CCC4=CC(=O)CC[C@@H]4[C@H]3CC[C@@]21CC", "outcome": "inactive"}, {"smiles": "N[C@@H](Cc1cc(I)c(Oc2ccc(O)c(I)c2)c(I)c1)C(=O)O", "outcome": "inactive"}, {"smiles": "c1ccc(Nc2ccccc2)cc1", "outcome": "inactive"}, {"smiles": "C[C@]12CC[C@@H]3c4ccc(O)cc4C[C@@H](CCCCCCCCCS(=O)CCCC(F)(F)C(F)(F)F)[C@H]3[C@@H]1CC[C@@H]2O", "note": "(some centres undefined)", "outcome": "inactive"}, {"smiles": "O=C(O)c1ccccc1", "outcome": "inactive"}, {"smiles": "CCCCC(CC)COC(=O)c1ccccc1C(=O)O", "note": "(centres undefined)", "outcome": "inactive"}, {"smiles": "CCCN(CCC)c1c([N+](=O)[O-])cc(C(F)(F)F)c(N)c1[N+](=O)[O-]", "AC50": "23.1 µM (active)"}, {"smiles": "Oc1ccc(C(c2ccc(O)cc2)C(Cl)(Cl)Cl)cc1", "AC50": "54.6 µM (active) and 45.9 µM (active)"}, {"smiles": "CCOC(=O)COc1cc(-n2ncc(C(F)(F)F)c(C)c2=O)c(F)cc1Cl", "outcome": "inactive"}, {"smiles": "OB(O)O", "outcome": "inactive"}, {"smiles": "CC(C)CCCCCCc1ccc(O)cc1", "outcome": "inactive"}, {"smiles": "O=C(O)C1(C(=O)Nc2ccc(Cl)cc2Cl)CC1", "outcome": "inactive"}, {"smiles": "COC(=O)CSc1cc(N=c2sc(=O)n3n2CCCC3)c(F)cc1Cl", "outcome": "inactive"}, {"smiles": "CCCOC(=O)NCCCN(C)C", "outcome": "inactive"}, {"smiles": "CC(=O)[C@H]1CC[C@H]2[C@@H]3CCC4=CC(=O)CC[C@]4(C)[C@H]3CC[C@]12C", "outcome": "inactive"}, {"smiles": "COc1nc(C)nc(NC(=O)NS(=O)(=O)c2ccccc2OCCCl)n1", "outcome": "inactive"}, {"smiles": "CCCCOC(=O)C(C)Oc1ccc(Oc2ccc(C(F)(F)F)cn2)cc1", "note": "(centres undefined)", "outcome": "inactive"}, {"smiles": "CC1(C)C(C=C(Cl)Cl)C1C(=O)OCc1cccc(Oc2ccccc2)c1", "note": "(centres undefined)", "outcome": "inactive"}, {"smiles": "Cc1nn(C)c(Oc2ccccc2)c1C=NOCc1ccc(C(=O)OC(C)(C)C)cc1", "outcome": "inactive"}, {"smiles": "CC(C)(C)[C@@H](O)[C@@H](Cc1ccc(Cl)cc1)n1cncn1", "outcome": "inactive"}, {"smiles": "CCOC(=O)c1ccc(O)cc1", "outcome": "inactive"}, {"smiles": "CN(C)C(=O)Nc1ccc(Cl)c(Cl)c1", "outcome": "inactive"}, {"smiles": "CCCCOC(=O)[C@@H](C)Oc1ccc(Oc2ccc(C(F)(F)F)cn2)cc1", "outcome": "inactive"}, {"smiles": "CCOC(=O)NCCOc1ccc(Oc2ccccc2)cc1", "outcome": "inactive"}, {"smiles": "CCN(Cc1c(F)cccc1Cl)c1c([N+](=O)[O-])cc(C(F)(F)F)cc1[N+](=O)[O-]", "outcome": "inactive"}, {"smiles": "C[C@]12C[C@H](O)[C@H]3[C@@H](CCC4=CC(=O)CC[C@@]43C)[C@@H]1CC[C@@H]2C(=O)CO", "outcome": "inactive"}, {"smiles": "O=C(Nc1ccc([N+](=O)[O-])cc1Cl)c1cc(Cl)ccc1O", "AC50": "129 nM (active) and 152 nM (active)"}, {"smiles": "C#CCOC(=O)[C@@H](C)Oc1ccc(Oc2ncc(Cl)cc2F)cc1", "outcome": "inactive"}, {"smiles": "CCCCCCC(C)OC(=O)COc1nc(F)c(Cl)c(N)c1Cl", "note": "(centres undefined)", "AC50": "70.8 µM (active)"}]}]}
